Reference: PubChem BioAssay (EPA / NIEHS)
Active and inactive are the calls of the source. The calls were made as follows: active = hit-call score of the fitted dose curve at least 0.9, where 1 is the maximum; inactive = score below 0.9.

Columns and labels:
[1] = ATG_GRE_CIS: Attagene CIS-FACTORIAL HepG2 Assay for human Glucocorticoid Response Elements (GRE) (AID 2282947); details: HepG2 GRE cis-reporter, Attagene multiplex mRNA; actives raise or lower the signal
Summary of the method: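 Reporter transcripts read by RT-PCR with capillary electrophoresis fluorescence after a 24 h chemical exposure of HepG2 cells transiently transfected with multiple cis-element reporter units. Gain or loss fitted against DMSO.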

[2] = ATG_ISRE_CIS: Attagene CIS-FACTORIAL HepG2 Assay for human Interferon Regulatory Factor 1 (IRF1) binding to an Interferon-Stimulated Response Element (ISRE) (AID 2282948); details: HepG2 ISRE cis-reporter (Attagene), mRNA transcription readout; actives raise or lower the signal
Summary of the method: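 Endogenous transcription factor activity read as reporter transcript abundance via RT-PCR and capillary electrophoresis. HepG2 cells transiently transfected, 24 h chemical exposure. Gain or loss fitted against DMSO baseline.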

[3] = ATG_M_32_CIS: Attagene CIS-FACTORIAL HepG2 Assay for M32 Transcription Factor (Internal Marker) (AID 2282949); details: HepG2 Attagene cis-factorial M32 reporter, mRNA; actives raise or lower the signal;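 also: background control marker of the multiplexed CIS panel rather than a real target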
Summary of the method: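 HepG2 human liver cells transiently transfected with cis-promoter-driven multiple reporter transcription units, dosed 24 h. Reporter mRNA quantified by RT-PCR, FAM-labelled primer extension, HpaI digest and capillary electrophoresis; bidirectional fit versus DMSO baseline.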

[4] = ATG_M_06_CIS: Attagene CIS-FACTORIAL HepG2 Assay for M06 Transcription Factor (Internal Marker) (AID 2282950); details: HepG2 Attagene CIS-FACTORIAL M06 internal marker reporter; actives raise or lower the signal
Summary of the method: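 Terse: HepG2, transient MRTU transfection (FuGene 6), 24 h dosing; total RNA, oligo(dT) RT, PCR, FAM label, HpaI cut, capillary electrophoresis; bidirectional fit vs DMSO baseline; background-control endpoint.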

[5] = target: Heat shock factor protein 1 (Homo sapiens) (UniProt Q00613); assay: ATG_HSE_CIS: Attagene CIS-FACTORIAL HepG2 Assay for human Heat Shock Transcription Factor 1 (HSE) (AID 2282953); details: HepG2 HSE cis-reporter, Attagene RNA transcription; actives raise or lower the signal
Summary of the method: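 Read-out: fluorescence of reporter-specific RT-PCR fragments separated by capillary electrophoresis. HepG2 carrying transfected cis-element reporter units; 24 h dosing; activity fitted in both directions relative to DMSO baseline.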

[6] = ATG_MRE_CIS: Attagene CIS-FACTORIAL HepG2 Assay for human Metal Responsive Element (MRE) (AID 2282954); details: HepG2 MRE cis-reporter transcription, Attagene multiplex; actives raise or lower the signal
Summary of the method: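 Endogenous MRE-dependent transcription read as reporter mRNA in transiently transfected human HepG2 cells at 24 h. RNA reverse-transcribed, PCR-amplified, labelled and resolved by capillary electrophoresis; gain or loss relative to DMSO.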

[7] = target: Paired box protein Pax-6 (Homo sapiens) (UniProt P26367); assay: ATG_Pax6_CIS: Attagene CIS-FACTORIAL HepG2 Assay for human Paired Box 6 (PAX6) (AID 2282956); details: HepG2 CIS-FACTORIAL PAX6 reporter transcription, RNA readout; actives raise or lower the signal
Summary of the method: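 Read-out is reporter transcript level, measured by RT-PCR with fluorescent primer extension and capillary electrophoresis after 24 h dosing of transfected HepG2 cells. Activity in either direction fitted relative to DMSO control.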

[8] = ATG_PXRE_CIS: Attagene CIS-FACTORIAL HepG2 Assay for human Pregnane X Receptor Element (PXRE) (AID 2282957); details: HepG2 Attagene CIS-FACTORIAL PXRE reporter, mRNA; actives raise or lower the signal
Summary of the method: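 Read-out: fluorescence of reporter-specific RT-PCR products resolved by capillary electrophoresis, fitted bidirectionally relative to DMSO. Human HepG2 liver cells carried transfected cis-promoter reporter units and were exposed to chemicals for 24 h.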

[9] = ATG_PPRE_CIS: Attagene CIS-FACTORIAL HepG2 Assay for human Peroxisome Proliferator-activated Response Element (PPRE) (AID 2282958); details: HepG2 PPRE cis-element reporter, Attagene transcription factor profiling; actives raise or lower the signal
Summary of the method: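 HepG2 cells are transiently transfected with multiplexed cis-promoter reporter units to report endogenous PPAR activity. After 24 h dosing, reporter mRNA is read by RT-PCR and capillary electrophoresis. Fitting is bidirectional against DMSO.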

[10] = ATG_RORE_CIS: Attagene CIS-FACTORIAL HepG2 Assay for human RAR-related Orphan Receptor Element (RORE) (AID 2282959); details: HepG2 Attagene cis-factorial RORE reporter, mRNA; actives raise or lower the signal
Summary of the method: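 HepG2 cells carrying transiently transfected cis-regulated reporter units; RORE-driven reporter mRNA quantified 24 h post-dosing by RT-PCR, 6-FAM primer extension, HpaI digestion and capillary electrophoresis. Bidirectional fit versus DMSO.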

[11] = ATG_Sox_CIS: Attagene CIS-FACTORIAL HepG2 Assay for human SRY-box transcription factor (SOX) (AID 2282960); details: HepG2 Attagene cis-factorial SOX reporter, mRNA; actives raise or lower the signal
Summary of the method: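 HepG2 cells transiently transfected with multiple cis-regulated reporter units, then dosed for 24 h. Reporter mRNA quantified by RT-PCR, fluorescent labelling, HpaI digestion and capillary electrophoresis; bidirectional fit versus DMSO.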

[12] = target: Transcription factor Sp1 (Homo sapiens) (UniProt P08047); assay: ATG_Sp1_CIS: Attagene CIS-FACTORIAL HepG2 Assay for human Specificity Protein 1 (Sp1) (AID 2282961); details: HepG2 Sp1 cis-reporter transcription, actives raise or lower the signal
Summary of the method: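 HepG2 cells transiently transfected with multiplexed cis-regulated reporter constructs, chemical exposure 24 h. Reporter mRNA quantified by RT-PCR with capillary electrophoresis; bidirectional fit relative to DMSO.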

[13] = ATG_SREBP_CIS: Attagene CIS-FACTORIAL HepG2 Assay for human Sterol Regulatory Element Binding (SREBP) (AID 2282962); details: HepG2 Attagene cis-factorial SREBP reporter, mRNA; actives raise or lower the signal
Summary of the method: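 Endogenous SREBP activity read as cis-element-driven reporter transcript in transiently transfected HepG2, 24 h post-dosing; quantified via RT-PCR plus capillary electrophoresis of fluorescent fragments. Gain or loss of signal fitted relative to DMSO baseline.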

[14] = target: Signal transducer and activator of transcription 3 (Homo sapiens) (UniProt P40763); assay: ATG_STAT3_CIS: Attagene CIS-FACTORIAL HepG2 Assay for human Signal Transducer and Activator of Transcription 3 (STAT3) (AID 2282963); details: HepG2, Attagene cis-factorial STAT3 reporter transcription; actives raise or lower the signal
Summary of the method: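 Readout is reporter transcript quantified by RT-PCR and capillary electrophoresis, with 6-FAM primer extension and HpaI digestion. Total RNA is taken 24 h after dosing transiently transfected HepG2 carrying cis-regulated reporter units. Bidirectional fit against DMSO.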

[15] = ATG_TA_CIS: Attagene CIS-FACTORIAL HepG2 Assay for human TA Basal Promoter (AID 2282964); details: HepG2 Attagene CIS-factorial TA basal promoter reporter; actives raise or lower the signal
Summary of the method: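 Transfected HepG2, 24 h compound exposure; RNA → RT-PCR → FAM primer extension → HpaI cut → CE fluorescence. Gain/loss-of-signal fitted against DMSO negative control. Background-control readout.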

[16] = ATG_TCF_b_cat_CIS: Attagene CIS-FACTORIAL HepG2 Assay for human T-Cell-Factor with beta-catenin (TCF/b-cat) (AID 2282965); details: HepG2 TCF/beta-catenin cis-reporter transcription, actives raise or lower the signal
Summary of the method: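 Endogenous TCF/LEF activity read as reporter transcript level via RT-PCR and capillary electrophoresis fluorescence in transfected HepG2, 24 h exposure; gain or loss of signal fitted against DMSO controls.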

[17] = ATG_TAL_CIS: Attagene CIS-FACTORIAL HepG2 Assay for human TAL Basal Promoter (AID 2282966); details: HepG2 Attagene cis-factorial TAL promoter reporter; actives raise or lower the signal;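 also: background control endpoint measuring basal TAL promoter reporter mRNA not a specific factor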
Summary of the method: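 HepG2, transient MRTU transfection, 24 h compound exposure; RNA → oligo(dT) RT → PCR → 6-FAM primer extension → HpaI digest → CE fluorescence. Bidirectional curve fit vs DMSO. Background-control readout.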

[18] = target: Hypoxia-inducible factor 1-alpha (Homo sapiens) (UniProt Q16665); assay: ATG_HIF1a_CIS: Attagene CIS-FACTORIAL HepG2 Assay for human Hypoxia Inducible Factor 1 (HIF1A) (AID 2282951); details: HepG2 Attagene cis-factorial HIF1a reporter transcription; actives raise or lower the signal
Summary of the method: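 HepG2 cells transiently transfected with multiple cis-regulated reporter transcription units measure endogenous transcription factor activity. After 24 h exposure, reporter mRNA is quantified by RT-PCR with 6-FAM labelling, HpaI digestion and capillary electrophoresis. Bidirectional fitting against DMSO.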

[19] = ATG_PBREM_CIS: Attagene CIS-FACTORIAL HepG2 Assay for human Phenobarbital-responsive Enhancer Module (PBREM) (AID 2282955); details: HepG2 PBREM cis-reporter, Attagene multiplexed transcription; actives raise or lower the signal
Summary of the method: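 HepG2 cells transiently transfected with multiple cis-regulated reporter units measure endogenous transcription factor activity; 24 h compound exposure. Reporter mRNA quantified by RT-PCR, fluorescent labelling, HpaI digestion and capillary electrophoresis; bidirectional fit versus DMSO.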

[20] = target: Hepatocyte nuclear factor 6 (Homo sapiens) (UniProt Q9UBC0); assay: ATG_HNF6_CIS: Attagene CIS-FACTORIAL HepG2 Assay for human Hepatocyte Nuclear Factor 6 (HNF6) (AID 2282952); details: HepG2 Attagene cis-factorial HNF6 reporter transcription; actives raise or lower the signal
Summary of the method: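 Readout: fluorescent reporter-transcript fragments resolved by capillary electrophoresis after RT-PCR, reflecting endogenous factor activity in transfected HepG2. Exposure 24 h. Gain or loss of signal fitted bidirectionally against DMSO.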

Measured: AC50

Sequence of Heat shock factor protein 1 (Homo sapiens) (Q00613 whole entry, looked up, the tested form may be a part): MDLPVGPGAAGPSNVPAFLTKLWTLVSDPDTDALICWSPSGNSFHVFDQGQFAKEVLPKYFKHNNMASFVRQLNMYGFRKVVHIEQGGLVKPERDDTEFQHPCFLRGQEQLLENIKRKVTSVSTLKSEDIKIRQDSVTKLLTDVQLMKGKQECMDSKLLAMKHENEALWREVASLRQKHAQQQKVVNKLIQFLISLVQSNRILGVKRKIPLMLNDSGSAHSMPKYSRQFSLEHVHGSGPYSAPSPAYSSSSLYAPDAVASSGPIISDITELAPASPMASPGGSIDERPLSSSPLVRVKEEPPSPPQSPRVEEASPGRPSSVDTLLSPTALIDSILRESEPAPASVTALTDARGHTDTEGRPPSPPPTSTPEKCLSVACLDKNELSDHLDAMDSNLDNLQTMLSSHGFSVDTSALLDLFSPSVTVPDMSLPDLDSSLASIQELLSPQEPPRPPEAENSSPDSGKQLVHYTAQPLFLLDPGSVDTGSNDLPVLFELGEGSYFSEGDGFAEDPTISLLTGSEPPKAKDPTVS
Sequence of Paired box protein Pax-6 (Homo sapiens) (P26367 whole entry, looked up): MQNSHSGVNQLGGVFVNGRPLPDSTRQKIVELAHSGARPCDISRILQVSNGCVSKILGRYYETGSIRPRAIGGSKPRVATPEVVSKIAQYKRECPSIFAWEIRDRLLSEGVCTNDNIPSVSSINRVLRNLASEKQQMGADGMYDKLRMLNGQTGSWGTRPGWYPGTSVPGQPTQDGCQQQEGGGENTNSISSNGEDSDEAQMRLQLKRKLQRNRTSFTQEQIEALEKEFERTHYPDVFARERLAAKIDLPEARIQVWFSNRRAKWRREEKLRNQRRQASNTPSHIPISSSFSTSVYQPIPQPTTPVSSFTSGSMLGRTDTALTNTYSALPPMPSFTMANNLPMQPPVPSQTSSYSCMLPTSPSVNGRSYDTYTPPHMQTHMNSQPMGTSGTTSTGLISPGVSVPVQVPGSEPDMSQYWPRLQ
Sequence of Hypoxia-inducible factor 1-alpha (Homo sapiens) (Q16665 whole entry, looked up): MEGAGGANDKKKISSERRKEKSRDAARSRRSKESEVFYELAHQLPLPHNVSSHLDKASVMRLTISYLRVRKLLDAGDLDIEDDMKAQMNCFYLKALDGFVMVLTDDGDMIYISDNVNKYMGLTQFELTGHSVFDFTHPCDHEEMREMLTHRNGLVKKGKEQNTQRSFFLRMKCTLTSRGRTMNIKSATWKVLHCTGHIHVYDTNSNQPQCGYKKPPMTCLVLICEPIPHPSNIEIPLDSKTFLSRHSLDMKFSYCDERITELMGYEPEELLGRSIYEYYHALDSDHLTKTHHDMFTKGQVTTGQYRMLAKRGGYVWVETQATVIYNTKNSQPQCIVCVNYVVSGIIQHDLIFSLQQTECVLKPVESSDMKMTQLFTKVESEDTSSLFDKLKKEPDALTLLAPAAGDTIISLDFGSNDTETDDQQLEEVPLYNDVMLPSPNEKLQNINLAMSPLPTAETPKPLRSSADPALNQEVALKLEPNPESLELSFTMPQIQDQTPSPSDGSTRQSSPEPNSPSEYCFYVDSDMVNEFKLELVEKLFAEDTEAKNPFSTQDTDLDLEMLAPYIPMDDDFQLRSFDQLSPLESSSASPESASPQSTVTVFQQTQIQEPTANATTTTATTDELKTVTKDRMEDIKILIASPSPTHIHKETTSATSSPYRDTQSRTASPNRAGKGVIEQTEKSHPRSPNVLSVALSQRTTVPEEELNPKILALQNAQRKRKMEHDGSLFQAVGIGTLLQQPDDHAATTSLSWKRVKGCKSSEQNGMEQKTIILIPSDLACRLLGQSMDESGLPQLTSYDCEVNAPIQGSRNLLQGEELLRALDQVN
Sequence of Hepatocyte nuclear factor 6 (Homo sapiens) (Q9UBC0 whole entry, looked up, the tested form may be a part): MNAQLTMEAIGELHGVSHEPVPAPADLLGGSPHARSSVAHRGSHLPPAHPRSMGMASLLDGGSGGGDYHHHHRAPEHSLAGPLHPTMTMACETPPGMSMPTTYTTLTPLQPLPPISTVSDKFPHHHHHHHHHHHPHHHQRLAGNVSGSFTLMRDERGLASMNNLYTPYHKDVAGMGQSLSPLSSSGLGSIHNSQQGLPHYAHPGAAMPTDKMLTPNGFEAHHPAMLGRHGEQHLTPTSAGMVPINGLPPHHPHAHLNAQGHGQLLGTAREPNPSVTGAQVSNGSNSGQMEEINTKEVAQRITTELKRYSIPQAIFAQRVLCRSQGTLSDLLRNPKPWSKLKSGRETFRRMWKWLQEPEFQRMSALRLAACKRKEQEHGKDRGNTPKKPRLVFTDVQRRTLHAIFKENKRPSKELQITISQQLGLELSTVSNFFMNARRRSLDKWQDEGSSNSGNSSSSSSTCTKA
Sequence of Signal transducer and activator of transcription 3 (Homo sapiens) (P40763 whole entry, looked up): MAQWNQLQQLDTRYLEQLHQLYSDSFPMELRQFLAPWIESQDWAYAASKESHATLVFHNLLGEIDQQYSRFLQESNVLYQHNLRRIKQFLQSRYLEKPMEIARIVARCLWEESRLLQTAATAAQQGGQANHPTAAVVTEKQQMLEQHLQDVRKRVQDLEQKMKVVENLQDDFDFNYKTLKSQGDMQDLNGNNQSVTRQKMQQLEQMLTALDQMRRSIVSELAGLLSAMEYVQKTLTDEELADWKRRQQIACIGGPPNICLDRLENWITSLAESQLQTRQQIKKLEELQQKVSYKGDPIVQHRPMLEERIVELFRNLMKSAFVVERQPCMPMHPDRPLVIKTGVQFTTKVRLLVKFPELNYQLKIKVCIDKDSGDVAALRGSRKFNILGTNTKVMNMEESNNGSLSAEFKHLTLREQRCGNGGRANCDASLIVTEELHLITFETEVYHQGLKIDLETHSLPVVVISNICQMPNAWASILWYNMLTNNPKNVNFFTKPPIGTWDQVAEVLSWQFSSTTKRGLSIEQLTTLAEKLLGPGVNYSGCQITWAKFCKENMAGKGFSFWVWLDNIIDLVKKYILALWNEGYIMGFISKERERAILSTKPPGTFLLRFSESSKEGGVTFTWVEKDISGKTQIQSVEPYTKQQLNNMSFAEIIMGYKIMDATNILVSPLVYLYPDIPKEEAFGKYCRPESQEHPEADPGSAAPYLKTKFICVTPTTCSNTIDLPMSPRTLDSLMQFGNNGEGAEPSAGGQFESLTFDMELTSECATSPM
Sequence of Transcription factor Sp1 (Homo sapiens) (P08047 whole entry, looked up): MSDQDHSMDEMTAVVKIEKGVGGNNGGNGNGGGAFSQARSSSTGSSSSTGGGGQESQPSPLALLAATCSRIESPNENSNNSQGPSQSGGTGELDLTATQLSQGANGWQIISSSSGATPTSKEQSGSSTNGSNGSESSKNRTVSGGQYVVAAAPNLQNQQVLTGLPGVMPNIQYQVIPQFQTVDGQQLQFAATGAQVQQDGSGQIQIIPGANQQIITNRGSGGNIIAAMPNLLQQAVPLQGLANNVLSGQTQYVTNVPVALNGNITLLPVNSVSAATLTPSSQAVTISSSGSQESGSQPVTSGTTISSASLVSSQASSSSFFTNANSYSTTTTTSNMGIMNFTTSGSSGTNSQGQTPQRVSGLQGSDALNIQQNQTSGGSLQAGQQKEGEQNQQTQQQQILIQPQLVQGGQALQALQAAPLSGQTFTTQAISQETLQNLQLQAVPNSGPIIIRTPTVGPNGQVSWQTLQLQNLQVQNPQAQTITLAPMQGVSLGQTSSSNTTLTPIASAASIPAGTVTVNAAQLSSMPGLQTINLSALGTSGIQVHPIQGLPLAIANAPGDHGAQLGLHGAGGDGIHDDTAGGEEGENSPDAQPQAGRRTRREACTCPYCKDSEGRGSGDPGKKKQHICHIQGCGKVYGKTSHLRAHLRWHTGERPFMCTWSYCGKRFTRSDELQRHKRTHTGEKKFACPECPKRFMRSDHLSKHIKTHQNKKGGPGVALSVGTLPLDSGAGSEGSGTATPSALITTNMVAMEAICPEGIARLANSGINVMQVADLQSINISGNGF

O=C(O)c1cc(N=Nc2ccc(S(=O)(=O)Nc3ccccn3)cc2)ccc1O
not listed: [18] | [19] | [20]
inactive: all other assays above

O=C(O)CC(O)C(=O)O (stereo not drawn)
not listed: [1] | [9] | [20]
inactive: all other assays above

C[C@](N)(Cc1ccc(O)c(O)c1)C(=O)O
not listed: [1] | [9] | [10] | [11]
inactive: all other assays above

CCCCCCCCCCCCc1ccccc1
not listed: [1] | [18]
inactive: all other assays above

COc1ccc(-n2nc(C(F)F)cc2-c2ccc(S(C)=O)cc2)cc1 (stereo not drawn)
active: [8] 26.6 µM | [13] 126 µM
not listed: [5] | [11] | [18] | [19] | [20]
inactive: all other assays above

CCOCCOCCOCCO
not listed: [1] | [9]
inactive: all other assays above

CN(C)c1ccc(Cc2ccc(N(C)C)cc2)cc1
active: [6] 50.3 µM | [8] 26.6 µM | [9] 36.7 µM | [12] 100 µM | [13] 43.4 µM
not listed: [18] | [19] | [20]
inactive: all other assays above
